# Data from PubChem BioAssay (NCI).
# This is part of a sample that, as a whole, favours compounds with a hit. Of some 79,000 tested, about 15% had one in any assay. Calls of active or inactive are those of the source. Cut-off read from the data, not from the text of the source: active = growth inhibition above about 70%; inactive = the rest.
# Assay: NCI Yeast Anticancer Drug Screen. Data for the bub3 strain (AID 167)
# Conditions: S. cerevisiae bub3 mutant strain, at 50.0 µM (retest, dose inferred, filed as 5.0), stronger effect = higher value
# In short: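 Screening used yeast with an engineered genetic alteration affecting cell cycle control. Compound-exposed cultures were compared with vehicle cultures, and reduced growth was taken as inhibition.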
row,Structure (SMILES),growth inhibition
1,CCCNC(=O)OCc1ccc(NCCN(CC)CC)c2c(=O)c3ccccc3sc12,10% (inactive)
2,COc1cc(C(c2cc3c(cc2O)OCO3)N2CCCCC2)cc(OC)c1OC (centres undefined),4% (inactive)
3,Cc1cc2c(cc1Cl)Sc1nnc(C)n1S2(=O)=O,85% (active)
4,O=C(Oc1cccc2cccnc12)c1ccccc1,99% (active)
5,CCCCCCN(CCCCCC)CCC(=O)c1ccc2cc(Br)c3ccccc3c2c1,92% (active)
6,Cc1c2cc(Cl)ccc2cc2c1ccc1ccccc12,-4% (inactive)
7,O=C1OC(CCCl)(c2ccccc2)CC1CN1CCOCC1 (centres undefined),94% (active)
8,CCOC(=N)CCCSSc1ccc(N=[N+]=[N-])cc1,99% (active)
9,Cc1[nH]c2ccccc2c1/C=C1\C(=O)C2CCC1C2 (centres undefined),80% (active)
10,O=C(O)c1ccc2c3c(ncnc13)-c1ccccc1C2=O,90% (active)
11,CCNCCNc1cc(O)c2c(c1O)C(=O)c1ccccc1C2=O,98% (active)
12,Nc1nc(N)c2nc(CNc3ccc(C(=O)NC(CCC(=O)O)C(=O)O)cc3)cnc2n1 (centres undefined),-47% (inactive)
13,COc1ccccc1OC(=O)Oc1ccccc1OC,9% (inactive)
14,NNC(=O)c1c(SCc2ccccc2)nc2c3ccccc3ccn12,69% (inactive)
15,N#CC1Oc2ccccc2N1C(=O)c1ccccc1 (centres undefined),48% (inactive)
16,O=C1C2=Cc3ccccc3CCN2c2ccccc21,2% (inactive)
17,Cc1cc([N+](=O)[O-])cc(Cl)c1O,66% (inactive)
18,Cc1c(Cl)cccc1N=NC(=O)NNc1cccc(Cl)c1C,97% (active)
19,CCC[CH2][Sn]1([CH2]CCC)[O]C(=O)CN=Cc2c(ccc3ccccc23)[O]1,53% (inactive)
